Hits are enriched below; roughly 3% of the tested compounds scored in any of these assays.
p53null 32C tox: kills p53 null cells at the permissive temperature; H1299-neo p53 null cells, ATP luminescence, 24 h, 32C; Potency, µM (doses to about 46.1 µM), most hits filed as cytotoxic; actives 0.62% (n = 55,000); AID 903; further: nearly all actives have a fitted effect of over 55% in size
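H1299-neo (p53-null) cells, 600/well, were pre-incubated overnight at 37C, then exposed to compounds at up to 46 uM for 24 hr at 32C. Viability was measured as ATP content by luminescence, and AC50 values came from Hill fits.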
SKOV3 invasion: inhibitors of ovarian cancer cell adhesion and invasion in omental model; SKOV3ip1-GFP adhesion/invasion on 3D omental model, fluorescence; Potency, µM (highest dose often 45.8 µM), actives largely listed as inhibitors; actives 0.1% (n = 46,000); AID 1963576; further: nearly all actives have a fitted effect of over 65% in size
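Adhesion/invasion was scored as fixed GFP-labeled SKOV3ip1 cell counts (488/509 nm), normalized to DMSO and tomatine controls. Cancer cells in serum-free medium, with four compound doses (0.36-46 umol/L), sat 2 hr at RT then 16 hr at 37 C on a 48 hr fibroblast/mesothelial/ECM culture.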
PMP22 txn prim: modulates PMP22 transcription in S16 Schwann cells; actives 2% (n = 43,000); S16 Pmp22-F2sN Schwann cells, FLuc/NLuc coincidence luminescence, 24 h; Potency, µM (top dose mostly 57.5 µM), usual class: inhibitors; active means clear falling dose curves in both reporters; inconclusive means both reporters move, but less clearly or upward; inactive means either reporter flat; the % is the NLuc reporter signal
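qHTS, 1536-well. Cells seeded, compounds added by pin tool, 24 h 37C. Nano-Glo reagent 1 (lysis/FLuc), 10 min RT, read; Stop&Glo, 10 min RT, read NLuc.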
pS6 MEF inh: mTORC1 pathway inhibition measured by phospho-rpS6; Tsc2-/- p53-/- MEF, phospho-rpS6 immunofluorescence/PI, 24 h; Potency, µM (doses to about 38.3 µM), most hits filed as inhibitors; actives 0.78% (n = 44,000); further: nearly all actives have a fitted effect of over 50% in size
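Compounds act on Tsc2-/-, p53-/- fibroblasts carrying an empty vector for 24 h before fixation and dual staining for phospho-S6 and DNA (propidium iodide). Values are percentages of cells above a rapamycin-defined pS6/PI threshold.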
p53null 39C tox: kills p53 null cells at the nonpermissive temperature. AID 904. H1299 p53-null (neo) cells, 39C, ATPlite viability, 24 h. actives 0.97% (n = 55,000). Potency, µM (series often up to 46.1 µM), usual class: cytotoxic; further: nearly all actives have a fitted effect of over 50% in size
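Following overnight plating at 37C (600 cells/well), H1299-neo or H1299-p53A138V cells are dosed up to 46 uM. Incubation lasts 24 hr at 39C before ATP detection.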
S16 F2sN tox: S16 Schwann cell cytotoxicity; S16 Pmp22-F2sN Schwann cells (luciferase reporters placed in the Pmp22 gene) viability, CellTiter-Glo, 24 h; Potency, µM (doses to about 57.5 µM), most hits filed as cytotoxic; actives 0.48% (n = 43,000); AID 1508642; further: nearly all actives have a fitted effect of over 65% in size
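Luminescence from CellTiter-Glo, read by CCD camera after a 15 min room-temperature incubation, served as the viability signal. Reporter Schwann cells (S16 Pmp22-F2sN) had been treated with pin-transferred compounds for 24 h at 37C.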
NLuc sat counter: inhibits NanoLuc at saturating substrate, PMP22 counter-screen. shares compounds with PMP22 txn prim. Secreted NLuc enzyme (filtered S16 cell medium), Nano-Glo luminescence. Potency, µM (doses to about 57.5 µM), usual class: inhibitors. actives 4% (n = 690). AID 1508638
NLuc Km ctr: NanoLuc inhibition at Km substrate, PMP22 artifact check | shares compounds with PMP22 txn prim | secreted NLuc enzyme, coelenterazine luminescence, Km conditions | Potency, µM (doses to about 57.5 µM), usual class: inhibitors | actives 5% (n = 690) | AID 1508639
FLuc counter: inhibits firefly luciferase, PMP22 counter-screen; purified P. pyralis FLuc, luminescence, 10 min; shares compounds with PMP22 txn prim; Potency, µM (doses to about 57.5 µM), actives largely listed as inhibitors; AID 1508640; 690 tested, under 10 active
Target sequence (P08659 whole entry, looked up): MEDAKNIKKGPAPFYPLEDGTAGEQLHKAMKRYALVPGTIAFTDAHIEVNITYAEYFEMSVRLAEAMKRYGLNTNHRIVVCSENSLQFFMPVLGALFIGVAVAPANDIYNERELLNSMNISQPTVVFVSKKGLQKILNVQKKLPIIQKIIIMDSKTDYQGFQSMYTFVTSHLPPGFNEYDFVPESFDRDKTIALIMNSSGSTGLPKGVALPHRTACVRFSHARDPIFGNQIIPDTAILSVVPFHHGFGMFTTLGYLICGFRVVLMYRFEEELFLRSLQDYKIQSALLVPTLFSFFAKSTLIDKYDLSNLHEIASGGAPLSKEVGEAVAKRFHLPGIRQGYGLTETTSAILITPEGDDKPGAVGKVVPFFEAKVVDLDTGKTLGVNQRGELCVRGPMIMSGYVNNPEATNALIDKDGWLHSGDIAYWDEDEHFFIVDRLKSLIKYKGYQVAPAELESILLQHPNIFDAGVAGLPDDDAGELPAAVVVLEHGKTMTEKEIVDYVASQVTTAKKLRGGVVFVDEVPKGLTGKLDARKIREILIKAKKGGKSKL
S16 viab conf: S16 Schwann cell cytotoxicity, confirmatory; S16 Schwann cells viability, CellTiter-Glo ATP luminescence, 24 h; shares compounds with PMP22 txn prim; actives 7% (n = 690); Potency, µM (top dose mostly 57.5 µM), usual class: cytotoxic
PMP22 txn conf: confirmation of modulators of PMP22 gene transcription in S16 cells | shares compounds with PMP22 txn prim | S16 Schwann cells Pmp22-F2sN, dual luciferase, 24 h | Potency, µM (highest dose often 57.5 µM), actives largely listed as inhibitors | actives 22% (n = 690) | AID 1508646; active means clear falling dose curves in both reporters; inconclusive means both reporters move, but less clearly or upward; inactive means either reporter flat; the % is the FLuc reporter signal
Numbers stand for hits; i = inactive; ? = inconclusive; nt = no result given. Unless noted, the call rests on the fitted dose curve; in most records, active means well fitted curve in the direction sought with a large enough effect; inconclusive means small, poorly fitted or top-dose-only effect, or another doubt; inactive means no such curve, though single readings can be large; an effect the other way counts as inactive or inconclusive.

SMILES | p53null 32C tox | SKOV3 invasion | PMP22 txn prim | pS6 MEF inh | p53null 39C tox | S16 F2sN tox | NLuc sat counter | NLuc Km ctr | FLuc counter | S16 viab conf | PMP22 txn conf
COc1ccc(Cl)cc1NS(=O)(=O)c1cc(-c2cc(C)no2)ccc1C | i | i | i | i | i | i | nt | nt | nt | nt | nt
O=C(NC1CCN(Cc2ccccc2)CC1)c1ccc(Cn2c(=O)c3ccccc3n(Cc3ccc(Cl)cc3)c2=O)cc1 | i | i | 12.1µM | i | i | i | i | i | i | 12.2µM | 10.9µM
Cn1nnnc1SCCCNCc1cccc(OCc2ccccc2)c1 | i | i | 20µM | i | i | i | i | i | i | i | i
CCc1ccccc1NC(=O)Cn1nc(CC)n2c(cc3sccc32)c1=O | i | i | i | i | i | i | i | i | i | i | ?
CC(C)c1ccc(N2C(=O)CSC23C(=O)N(Cc2ccccc2)c2ccccc23)cc1 (stereo unspecified) | i | i | ? | i | i | i | nt | nt | nt | nt | nt
COC(=O)c1ccccc1NC(=O)CCS(=O)(=O)c1nc(-c2ccc3c(c2)OCO3)cc(C(F)(F)F)n1 | i | i | 14µM | i | ? | i | i | i | i | i | 19µM
COc1ccc(OC)c(NC(=O)Cn2c(=O)c3cccn3c3ccccc32)c1 | i | i | ? | i | i | i | ? | ? | i | i | i
CCN1C(=O)c2ccccc2Sc2ccc(NC(=O)Nc3ccc(C(C)=O)cc3)cc21 | i | i | i | i | i | ? | nt | nt | nt | nt | nt
COC(=O)c1ccc2c(C(=Nc3ccc(N(C)C(=O)CN4CCN(C)CC4)cc3)c3ccccc3)c(O)[nH]c2c1 | nt | i | nt | nt | nt | nt | nt | nt | nt | nt | nt
Cc1cn([C@@H]2O[C@H](CO)[C@@H](O)[C@H]2F)c(=O)[nH]c1=O | nt | i | nt | nt | nt | nt | nt | nt | nt | nt | nt
Cc1cn2cc(C(=O)N(C)CCO)cc(N[C@@H]3CCOc4cccc(C)c43)c2n1 | nt | i | nt | nt | nt | nt | nt | nt | nt | nt | nt
CCOC(=O)c1c(S(=O)(=O)N2CCCC(C(=O)N3CCN(c4cccc(C)c4C)CC3)C2)c(C)n(C)c1C (stereo unspecified) | i | i | 17µM | i | i | i | ? | ? | i | i | i
O=C(C=Cc1ccc(O)cc1)c1ccc(O)cc1O | nt | i | nt | nt | nt | nt | nt | nt | nt | nt | nt
C#CCN1C(=O)C(O)(CC(=O)c2ccc(OC)c(OC)c2)c2cc(Br)ccc21 (stereo unspecified) | i | ? | ? | 5.2µM | ? | ? | nt | nt | nt | nt | nt
CC(C)(O)CC(=O)NCCn1ccc2ncnc(Nc3ccc(Oc4cccc(C(F)(F)F)c4)c(Cl)c3)c21 | nt | i | nt | nt | nt | nt | nt | nt | nt | nt | nt
COc1ccc(-n2nc3c(N4CCCC(C(=O)NCc5ccccc5C)C4)nnc(C)c3c2C)cc1 (stereo unspecified) | ? | ? | 12.6µM | 5.21µM | 15.8µM | 25.1µM | i | i | i | 21.7µM | ?
COc1cc(/C=C(\C#N)c2nc3ccccc3[nH]2)ccc1OCc1ccccc1F | i | i | 12.6µM | i | i | i | ? | ? | i | i | ?
COc1cc(F)c(C(C)C)cc1-c1ccc(C(F)(F)F)cc1CN1C(=O)O[C@H](c2cc(C(F)(F)F)cc(C(F)(F)F)c2)[C@@H]1C | nt | i | nt | nt | nt | nt | nt | nt | nt | nt | nt
COc1c(OCCCN2CCOCC2)ccc2c3n(c(=NC(=O)c4cnc(N)nc4)nc12)CCN3 | nt | i | nt | nt | nt | nt | nt | nt | nt | nt | nt
COc1cc(-c2oc3ccc(C)cc3c(=O)c2O)cc(OC)c1OC | ? | i | i | ? | ? | i | nt | nt | nt | nt | nt
CCc1ccc(CNC(=O)CSc2c3c(nc4ccc(Cl)cc24)CCCC3)cc1 | i | i | 6.23µM | i | i | i | i | ? | i | i | ?
O=C(Nc1cccc(Cl)c1)Nc1ncc(CCNc2ncnc3ccsc23)s1 | nt | i | nt | nt | nt | nt | nt | nt | nt | nt | nt
CCc1ccc2ncc(C(=O)c3ccc(C)c(C)c3)c(N3CCC(C(N)=O)CC3)c2c1 | i | i | 13.4µM | i | ? | i | 5.44µM | 7.69µM | i | i | ?
CC1=Nc2cc(C(=O)N3CCCCC3)ccc2Sc2ccc(C)cc21 | i | i | i | i | i | i | nt | nt | nt | nt | nt
O=C(NCCc1csc(-c2ccc(F)cc2)n1)c1c(F)cccc1Cl | i | i | ? | i | i | i | ? | ? | ? | i | i
SMILES | p53null 32C tox | SKOV3 invasion | PMP22 txn prim | pS6 MEF inh | p53null 39C tox | S16 F2sN tox | NLuc sat counter | NLuc Km ctr | FLuc counter | S16 viab conf | PMP22 txn conf
COc1cc2c(=O)c(C(=O)c3ccc(C)c(C)c3)cn(Cc3ccccc3F)c2cc1OC | i | i | 17µM | i | i | i | 0.39µM | 0.48µM | i | i | ?
COc1cc(NC(=O)N2CCC(CN3CCOCC3)CC2)cc(OC)c1OC | i | i | i | i | i | i | i | i | i | i | i
C[C@@H]1CC(=O)NN=C1c1ccc(NN=C(C#N)C#N)cc1 | nt | i | nt | nt | nt | nt | nt | nt | nt | nt | nt
CCC(=O)N1CCc2cc(Br)cc(S(=O)(=O)N3CCC(C(=O)NC(C)(C)C)CC3)c21 | i | i | i | i | i | i | i | i | i | i | i
O=C1CC(c2ccccc2)Cc2[nH]c(=O)c(-c3nc(-c4ccc(F)cc4)cs3)cc21 (stereo unspecified) | i | i | 3.4µM | ? | i | i | ? | ? | i | i | ?
COc1ccc(CCNC(=O)c2ccc(Cn3c(=O)c4ccccc4n(Cc4cccc(Cl)c4)c3=O)cc2)cc1OC | i | i | ? | i | i | i | i | i | i | i | i
CCN1CCOC(=O)C1CC(=O)Nc1cc(Cl)ccc1OC (stereo unspecified) | nt | i | 18.9µM | ? | nt | ? | i | i | i | i | ?
CCOC(=O)N1CCN([N+]([O-])=NOc2cc(ON=[N+]([O-])N3CCN(C(=O)OCC)CC3)c([N+](=O)[O-])cc2[N+](=O)[O-])CC1 | nt | i | nt | nt | nt | nt | nt | nt | nt | nt | nt
N#CC[C@H](C1CCCC1)n1cc(-c2ncnc3[nH]ccc23)cn1 | nt | i | nt | nt | nt | nt | nt | nt | nt | nt | nt
